Results: PubChem BioAssay (EPA / NIEHS)
Inconclusive results are not listed. Active and inactive are the calls of the source. How the source made its calls, unless noted: active means hit-call score of the fitted dose curve at least 0.9, where 1 is the maximum; inactive means score below 0.9.

Key:
[1] = ATG_TAL_CIS: Attagene CIS-FACTORIAL HepG2 Assay for human TAL Basal Promoter (AID 2282966); conditions: HepG2 Attagene cis-factorial TAL promoter reporter; actives raise or lower the signal;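 further: background control endpoint measuring basal TAL promoter reporter mRNA not a specific factor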
Summary of the method: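 Background-control endpoint: basal TAL promoter reporter transcripts in transiently transfected HepG2, measured 24 h after dosing. Read-out by RT-PCR with fluorescent primer extension and capillary electrophoresis; gain or loss of signal fitted relative to DMSO.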

[2] = ATG_TGFb_CIS: Attagene CIS-FACTORIAL HepG2 Assay for human Transforming Growth Factor (TGF) (AID 2282967); conditions: HepG2 Attagene CIS TGFb reporter, mRNA transcription; actives raise or lower the signal
Summary of the method: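 After a 24-hour incubation with compound, transfected HepG2 cells were lysed for RNA; reporter cDNA was amplified, fluorescently end-labeled and separated by CE. DMSO served as baseline for bidirectional fits.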

[3] = ATG_VDRE_CIS: Attagene CIS-FACTORIAL HepG2 Assay for human Vitamin D Receptor Element (VDRE) (AID 2282968); conditions: HepG2 VDRE cis-reporter transcription, actives raise or lower the signal
Summary of the method: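 Measures endogenous factor activity through cis-element-driven reporter transcripts in transiently transfected HepG2. Cells are treated 24 h; reporter mRNA is quantified by RT-PCR and capillary electrophoresis; fitting is bidirectional.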

[4] = molecular target: X-box-binding protein 1 (Homo sapiens) (UniProt P17861); assay: ATG_Xbp1_CIS: Attagene CIS-FACTORIAL HepG2 Assay for human X-box Binding Protein 1 (XBP1) (AID 2282972); conditions: HepG2 XBP1 cis-element reporter, Attagene multiplex; actives raise or lower the signal
Sequence of X-box-binding protein 1 (Homo sapiens) (P17861 whole entry, looked up): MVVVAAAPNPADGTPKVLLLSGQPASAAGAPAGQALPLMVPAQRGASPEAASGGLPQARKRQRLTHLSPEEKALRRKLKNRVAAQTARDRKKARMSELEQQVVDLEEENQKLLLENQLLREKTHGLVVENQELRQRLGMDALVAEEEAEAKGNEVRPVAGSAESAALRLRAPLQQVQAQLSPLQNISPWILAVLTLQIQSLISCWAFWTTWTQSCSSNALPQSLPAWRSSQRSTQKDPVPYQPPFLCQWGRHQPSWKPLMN
Summary of the method: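 Reporter transcripts were quantified by RT-PCR with fluorescent primer extension and capillary electrophoresis after 24 h chemical exposure. Cells: transiently transfected HepG2 carrying cis-regulated reporter constructs; data fitted bidirectionally relative to DMSO.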

[5] = ATG_GAL4_TRANS: Attagene TRANS-FACTORIAL HepG2 Assay for GAL4 (Internal Marker) (AID 2282976; active means hit-call score of the fitted dose curve at least 0.9, where 1 is the maximum); conditions: HepG2 Attagene TRANS GAL4 internal marker reporter
Summary of the method: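 In transfected human HepG2 liver cells dosed 24 h, GAL4 reporter mRNA serves as a baseline marker. Detection by RT-PCR with fluorescent capillary electrophoresis, activity fitted upward relative to DMSO.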

[6] = molecular target: Nuclear receptor subfamily 1 group I member 3 (Homo sapiens) (UniProt Q14994); assay: ATG_CAR_TRANS: Attagene TRANS-FACTORIAL HepG2 Assay for human Constitutive Androstane Receptor (CAR) (AID 2282969; active means hit-call score of the fitted dose curve at least 0.9, where 1 is the maximum;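 further: activators raise reporter mRNA above DMSO so AC50 marks induction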); conditions: HepG2 Attagene TRANS-FACTORIAL CAR reporter
Sequence of Nuclear receptor subfamily 1 group I member 3 (Homo sapiens) (Q14994 whole entry, looked up, the tested form may be a part): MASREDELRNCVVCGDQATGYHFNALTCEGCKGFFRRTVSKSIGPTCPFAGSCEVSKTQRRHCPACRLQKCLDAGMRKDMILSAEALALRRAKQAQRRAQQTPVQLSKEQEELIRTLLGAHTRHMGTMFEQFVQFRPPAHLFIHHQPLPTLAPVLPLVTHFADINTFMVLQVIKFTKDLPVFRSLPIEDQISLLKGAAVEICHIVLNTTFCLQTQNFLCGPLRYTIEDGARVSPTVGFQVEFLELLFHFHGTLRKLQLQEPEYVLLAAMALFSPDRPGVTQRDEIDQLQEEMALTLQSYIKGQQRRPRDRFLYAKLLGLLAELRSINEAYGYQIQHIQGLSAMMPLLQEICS
Summary of the method: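 Signal is reporter mRNA induction relative to DMSO, measured 24 h after dosing by RT-PCR with fluorescent primer extension and capillary electrophoresis. Human HepG2 liver cells carried transiently transfected chimeric NR-Gal4/GAL4-UAS reporter constructs.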

[7] = molecular target: Estrogen receptor (Homo sapiens) (UniProt P03372); assay: ATG_ERa_TRANS: Attagene TRANS-FACTORIAL HepG2 Assay for human Estrogen Receptor alpha (ERa) (AID 2282970; active means hit-call score of the fitted dose curve at least 0.9, where 1 is the maximum); conditions: HepG2 Attagene TRANS ERa GAL4 reporter, mRNA
Sequence of Estrogen receptor (Homo sapiens) (P03372 whole entry, looked up, the tested form may be a part): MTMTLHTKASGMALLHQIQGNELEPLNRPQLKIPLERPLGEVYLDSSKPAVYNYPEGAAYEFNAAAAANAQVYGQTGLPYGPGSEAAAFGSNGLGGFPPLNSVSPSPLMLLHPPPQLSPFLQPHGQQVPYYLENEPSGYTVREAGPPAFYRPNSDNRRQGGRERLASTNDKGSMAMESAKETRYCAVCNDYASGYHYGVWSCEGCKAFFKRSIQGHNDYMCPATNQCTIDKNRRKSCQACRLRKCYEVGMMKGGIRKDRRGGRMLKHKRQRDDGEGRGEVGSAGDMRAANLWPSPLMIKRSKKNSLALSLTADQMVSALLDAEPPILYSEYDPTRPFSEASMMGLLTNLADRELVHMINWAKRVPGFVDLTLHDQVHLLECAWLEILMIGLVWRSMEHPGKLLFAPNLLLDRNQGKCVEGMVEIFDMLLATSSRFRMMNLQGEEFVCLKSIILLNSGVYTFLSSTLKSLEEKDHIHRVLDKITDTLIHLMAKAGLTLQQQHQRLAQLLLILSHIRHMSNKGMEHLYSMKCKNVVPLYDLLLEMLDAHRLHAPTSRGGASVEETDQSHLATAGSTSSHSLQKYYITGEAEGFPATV
Summary of the method: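 Reporter transcripts were measured 24 h after dosing by RT-PCR with fluorescent primer extension and capillary electrophoresis. The system is transiently transfected HepG2 expressing exogenous NR-Gal4 chimeras driving GAL4-UAS reporters; DMSO is the baseline.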

[8] = molecular target: Steroid hormone receptor ERR1 (Homo sapiens) (UniProt P11474); assay: ATG_ERRa_TRANS: Attagene TRANS-FACTORIAL HepG2 Assay for human Estrogen-Related Receptor alpha (ERRa) (AID 2282971; active means hit-call score of the fitted dose curve at least 0.9, where 1 is the maximum); conditions: HepG2 Attagene TRANS reporter, ERRa transactivation
Sequence of Steroid hormone receptor ERR1 (Homo sapiens) (P11474 whole entry, looked up, the tested form may be a part): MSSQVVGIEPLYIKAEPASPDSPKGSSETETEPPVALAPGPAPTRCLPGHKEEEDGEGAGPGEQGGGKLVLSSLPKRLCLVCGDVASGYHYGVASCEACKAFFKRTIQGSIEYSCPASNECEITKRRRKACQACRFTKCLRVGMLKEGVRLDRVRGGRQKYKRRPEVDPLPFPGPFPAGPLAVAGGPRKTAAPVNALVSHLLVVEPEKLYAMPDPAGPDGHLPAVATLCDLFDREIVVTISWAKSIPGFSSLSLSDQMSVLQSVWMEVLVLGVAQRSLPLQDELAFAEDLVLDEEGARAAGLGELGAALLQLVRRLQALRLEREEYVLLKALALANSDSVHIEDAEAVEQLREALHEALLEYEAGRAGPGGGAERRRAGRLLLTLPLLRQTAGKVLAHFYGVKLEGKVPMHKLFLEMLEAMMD
Summary of the method: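 Reporter transcripts from ERRa-Gal4 chimera activity measured in transiently transfected human HepG2 cells 24 hours after dosing, using RT-PCR with 6-FAM primer extension, HpaI digestion and capillary electrophoresis; DMSO is baseline.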

[9] = molecular target: Estrogen-related receptor gamma (Homo sapiens) (UniProt P62508); assay: ATG_ERRg_TRANS: Attagene TRANS-FACTORIAL HepG2 Assay for human Estrogen-Related Receptor gamma (ERRg) (AID 2282977; active means hit-call score of the fitted dose curve at least 0.9, where 1 is the maximum;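 further: hits increase reporter signal over DMSO so potencies reflect activators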); conditions: HepG2 Attagene TRANS reporter, ERRg transactivation
Sequence of Estrogen-related receptor gamma (Homo sapiens) (P62508 whole entry, looked up, the tested form may be a part): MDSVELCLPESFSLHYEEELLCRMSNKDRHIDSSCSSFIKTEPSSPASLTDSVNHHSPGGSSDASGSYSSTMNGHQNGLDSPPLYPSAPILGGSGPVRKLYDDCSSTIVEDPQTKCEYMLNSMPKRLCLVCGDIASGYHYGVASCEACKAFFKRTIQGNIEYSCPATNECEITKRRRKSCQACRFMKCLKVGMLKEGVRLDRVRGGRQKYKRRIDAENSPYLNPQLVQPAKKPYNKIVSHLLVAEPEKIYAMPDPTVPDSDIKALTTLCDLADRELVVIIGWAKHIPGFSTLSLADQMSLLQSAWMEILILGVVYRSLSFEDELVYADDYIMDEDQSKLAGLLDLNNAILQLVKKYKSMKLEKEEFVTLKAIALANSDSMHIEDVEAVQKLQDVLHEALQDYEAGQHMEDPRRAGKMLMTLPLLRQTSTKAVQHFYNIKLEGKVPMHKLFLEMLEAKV
Summary of the method: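 Exogenous NR-Gal4 chimera activity was assessed in HepG2 cells bearing transfected GAL4-UAS reporters. After 24 h dosing, total RNA underwent RT-PCR, fluorescent primer extension and HpaI digestion before capillary electrophoresis, with gain of signal scored against DMSO.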

[10] = ATG_M_19_TRANS: Attagene TRANS-FACTORIAL HepG2 Assay for M19 Transcription Factor (Internal Marker) (AID 2282974; active means hit-call score of the fitted dose curve at least 0.9, where 1 is the maximum); conditions: HepG2 Attagene TRANS-FACTORIAL M19 internal marker reporter
Summary of the method: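 Background-control readout: after 24 h chemical exposure of transfected HepG2 carrying GAL4-driven reporter units, RNA was reverse-transcribed, amplified, fluorescently labeled and sized by capillary electrophoresis; gain-of-signal fit against DMSO.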

In the case of CCCCCNCCCCC, the outcome [1] is reported as “inactive”, the outcome [2] is reported as “inactive” and the outcome [3] is reported as “inactive”. The outcome [4] was “inactive” and the outcome [5] was “inactive”.
With c1ccc2[nH]ccc2c1 the outcome [1] was “inactive”, the outcome [2] was “inactive” and the outcome [3] was “inactive”. The outcome [4] was “inactive” and the outcome [5] was “inactive”.
In the case of CC(C)Oc1ccccc1O, the outcome [1] is reported as “inactive”, the outcome [2] is reported as “inactive” and the outcome [6] is reported as “inactive”. For the same compound, the outcome [7] was “inactive”, the outcome [4] was “inactive” and the outcome [5] was “inactive”.
In the case of CCn1c2ccccc2c2cc(N)ccc21, the outcome [1] is reported as “inactive”, the outcome [2] is reported as “inactive” and the outcome [6] is reported as “inactive”. For the same compound, the outcome [7] was “inactive”, the outcome [8] was “inactive” and the outcome [4] was “inactive”. For the same compound, the outcome [9] was “inactive”.
In the case of C=C[Si](OCC)(OCC)OCC, the outcome [1] is reported as “inactive”, the outcome [2] is reported as “inactive” and the outcome [3] is reported as “inactive”. The outcome [4] was “inactive” and the outcome [5] was “inactive”.
For OCCN1CCNCC1, the outcome [1] was “inactive”, the outcome [2] was “inactive” and the outcome [3] was “inactive”. For the same compound, the outcome [4] was “inactive”, the outcome [5] was “inactive” and the outcome [9] was “inactive”.
In the case of CCCC1CCC(=O)O1 (configuration not stated), the outcome [1] is reported as “inactive”, the outcome [2] is reported as “inactive” and the outcome [3] is reported as “inactive”. For the same compound, the outcome [4] was “inactive” and the outcome [5] was “inactive”.
With O=c1oc(=O)c2cc3c(=O)oc(=O)c3cc12 the outcome [1] was “inactive”, the outcome [2] was “inactive” and the outcome [3] was “inactive”. The outcome [4] was “inactive”, the outcome [10] was “inactive” and the outcome [5] was “inactive”. For the same compound, the outcome [9] was “inactive”.
In the case of O=C(Nc1ccccc1)c1cc([N+](=O)[O-])ccc1Cl, the outcome [1] is reported as “inactive”, the outcome [2] is reported as “inactive” and the outcome [6] is reported as “inactive”. The AC50 [7] was 5.47 µM (active), the AC50 [4] was 4.35 µM (active) and the outcome [9] was “inactive”.
With CCCCCCCCCCCCCC(=O)O the outcome [1] was “inactive”, the outcome [2] was “inactive” and the outcome [3] was “inactive”. The outcome [4] was “inactive”, the outcome [5] was “inactive” and the outcome [9] was “inactive”.
For CC(C)=CCC[C@H](C)CC=O, the outcome [1] was “inactive”, the outcome [2] was “inactive” and the outcome [3] was “inactive”. For the same compound, the outcome [4] was “inactive” and the outcome [5] was “inactive”.
With CCCc1c(OCCCOc2ccc(OCC(=O)O)cc2)ccc(C(C)=O)c1O the outcome [1] was “inactive”, the AC50 [2] was 70.5 µM (active) and the AC50 [3] was 27.5 µM (active). The outcome [4] was “inactive” and the outcome [5] was “inactive”.
For CCCCNC(=O)NS(=O)(=O)c1ccc(C)cc1, the outcome [1] was “inactive”, the outcome [2] was “inactive” and the outcome [3] was “inactive”. For the same compound, the outcome [4] was “inactive”, the outcome [10] was “inactive” and the outcome [9] was “inactive”.
In the case of CCCCCCCCCCCCCOS(=O)(=O)O, the outcome [1] is reported as “inactive”, the outcome [2] is reported as “inactive” and the outcome [3] is reported as “inactive”. For the same compound, the outcome [4] was “inactive” and the outcome [5] was “inactive”.
In the case of CCC(=O)/C=C/C1C(C)=CCCC1(C)C (configuration not stated), the outcome [1] is reported as “inactive”, the outcome [2] is reported as “inactive” and the outcome [3] is reported as “inactive”. The outcome [4] was “inactive” and the outcome [5] was “inactive”.
For CC(C=O)Cc1ccc(C(C)C)cc1 (configuration not stated), the outcome [1] was “inactive”, the outcome [2] was “inactive” and the outcome [3] was “inactive”. For the same compound, the outcome [4] was “inactive” and the outcome [5] was “inactive”.
In the case of OCCCCCO, the outcome [1] is reported as “inactive”, the outcome [2] is reported as “inactive” and the outcome [6] is reported as “inactive”. For the same compound, the AC50 [7] was 76.1 µM (active), the outcome [4] was “inactive” and the outcome [5] was “inactive”.
With C=C[C@@H](C)CCC=C(C)C the outcome [1] was “inactive”, the outcome [2] was “inactive” and the outcome [3] was “inactive”. The outcome [4] was “inactive” and the outcome [5] was “inactive”.
For CCCCCCCCCCCCCCCC(=O)OC[C@H](O)[C@H]1OC(=O)C(O)=C1O, the AC50 [1] was 100 µM (active), the AC50 [2] was 3.14 µM (active) and the AC50 [3] was 37.1 µM (active). The outcome [4] was “inactive”, the outcome [5] was “inactive” and the outcome [9] was “inactive”.
With Nc1ccc(S(N)(=O)=O)cc1 the outcome [1] was “inactive”, the outcome [2] was “inactive” and the outcome [6] was “inactive”. For the same compound, the outcome [4] was “inactive” and the outcome [5] was “inactive”.
With CNCCO the outcome [1] was “inactive”, the outcome [2] was “inactive” and the outcome [4] was “inactive”. For the same compound, the outcome [10] was “inactive”.
With CC1(C)[C@@H]2CC[C@@]1(C)[C@H](O)C2 the outcome [1] was “inactive”, the outcome [2] was “inactive” and the outcome [4] was “inactive”. The outcome [10] was “inactive” and the outcome [5] was “inactive”.
In the case of COc1cc(C)cc(O)c1, the outcome [1] is reported as “inactive”, the outcome [2] is reported as “inactive” and the outcome [6] is reported as “inactive”. The outcome [4] was “inactive”, the outcome [10] was “inactive” and the outcome [5] was “inactive”.
In the case of CC1CC(OC(=O)c2ccccc2O)CC(C)(C)C1 (configuration not stated), the AC50 [1] is reported as 181 µM (active), the outcome [2] is reported as “inactive” and the outcome [6] is reported as “inactive”. For the same compound, the outcome [4] was “inactive” and the outcome [10] was “inactive”.
With Cc1cccc(Nc2ccccc2C(=O)O)c1C the outcome [1] was “inactive”, the outcome [2] was “inactive” and the outcome [4] was “inactive”. The outcome [10] was “inactive” and the outcome [5] was “inactive”.
For CCC/C=C/C=O, the outcome [1] was “inactive”, the outcome [2] was “inactive” and the outcome [4] was “inactive”. For the same compound, the outcome [10] was “inactive”.
In the case of CCCCCOC(=O)CCC, the outcome [1] is reported as “inactive”, the outcome [2] is reported as “inactive” and the outcome [6] is reported as “inactive”. The outcome [8] was “inactive”, the outcome [4] was “inactive” and the outcome [10] was “inactive”. For the same compound, the outcome [5] was “inactive” and the outcome [9] was “inactive”.
With O=[N+]([O-])c1cc(C(F)(F)F)ccc1Cl the outcome [1] was “inactive”, the outcome [2] was “inactive” and the outcome [6] was “inactive”. The outcome [8] was “inactive” and the outcome [4] was “inactive”.
For O=C[C@H](O)[C@H](O)[C@H](O)CO, the outcome [1] was “inactive”, the outcome [2] was “inactive” and the outcome [6] was “inactive”. The outcome [4] was “inactive” and the outcome [5] was “inactive”.
For CC(C)[C@H]1CC[C@@H](C)CC1=O, the outcome [1] was “inactive”, the outcome [2] was “inactive” and the outcome [4] was “inactive”. For the same compound, the outcome [10] was “inactive” and the outcome [5] was “inactive”.
In the case of CCCCC[Si](OCC)(OCC)OCC, the outcome [1] is reported as “inactive”, the outcome [2] is reported as “inactive” and the outcome [4] is reported as “inactive”. For the same compound, the outcome [5] was “inactive”.
